For 19 compounds, Potency and outcome results are on record in PubChem BioAssay (Tox21).

Assay [1] is described as follows: qHTS assay for small molecules that induce genotoxicity in human embryonic kidney cells expressing luciferase-tagged ATAD5 (AID 651632). Note: nearly all actives have a fitted effect of over 15% in size. An outline of the steps:
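Luminescence read-out: after 16 hr compound exposure at 37C, ATAD5-luciferase HEK293T cells received Amplite, 30 min RT, then CCD imaging. A rise in signal marks genotoxic stress.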

Assay [2] is described as follows: qHTS assay for small molecule agonists of the p53 signaling pathway - cell viability (AID 651633; calls by dose curve; note: nearly all actives have a fitted effect of over 30% in size; note: potency is the fitted concentration of half-maximal effect). A digest of the protocol:
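p53RE-bla cells, seeded at 4,000 per well and rested 5 h at 37 C/5% CO2, received compounds in DMSO for 16 h at 37 C. CellTiter-Glo was then added, and luminescence was read after 30 min at room temperature to gauge cytotoxicity.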
A general note: Quantitative high-throughput screening tests each substance at several concentrations.

Assay [3] can be described thus: qHTS assay for small molecules that induce genotoxicity in human embryonic kidney cells expressing luciferase-tagged ATAD5 - cell viability (AID 651634; calls by dose curve; note: nearly all actives have a fitted effect of over 25% in size; note: potency is the fitted concentration of half-maximal effect). A digest of the protocol:
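HEK293T ATAD5-luc cells, 2,000/well; compound 15.5 hr, 37C/5% CO2; CellTiter-Fluor 30 min, 37C; fluorescence read.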

The nature of assay [4]: qHTS assay for small molecule disruptors of the mitochondrial membrane potential - cell viability (AID 720634; calls by dose curve;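 note: human HepG2 liver cancer cells; series mostly up to about 83 µM; nearly all actives have a fitted effect of over 20% in size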). A digest of the protocol:
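Luminescence from CellTiter-Glo (ATP content) gave viability in HepG2 cells, read in the same wells as the MMP dye assay after 1 hr compound exposure at 37 C.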

Assay [5] can be described thus: qHTS assay for small molecule disruptors of the mitochondrial membrane potential (AID 720635). Note: potency is the fitted concentration of half-maximal effect. A digest of the protocol: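 HepG2 cells (2,000/well) attached overnight at 37C, then took compound for 1 hr at 37C, 5% CO2. Mito-MPS dye was added for 30 min; fluorescence was read at 490/535 nm (monomers) and 540/590 nm (aggregates).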
The nature of assay [6]: qHTS assay to test for compound auto fluorescence at 590 nm (red) in HepG2 cells (AID 720674). An outline of the steps:
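Rose Bengal sodium served as the red fluorophore standard. HepG2 monolayers (overnight attachment, MEM with 10% FBS) were exposed to test compounds for 1 hr at 37 C and read at Ex 540/Em 590 nm.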

Assay [7] in a line: qHTS assay to test for compound auto fluorescence at 535 nm (green) in HepG2 cells (AID 720675).
Assay [8] in a line: qHTS assay to test for compound auto fluorescence at 460 nm (blue) in HEK293 cells (AID 720678). An outline of the steps: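 Blue-channel (Ex/Em 405/460 nm) intensity measured in HEK293 cultures after overnight compound exposure at 37C; signal expressed relative to triamterene. Cells plated 2,000 per well in 10% dialyzed FBS medium and allowed 4-5 hr to attach.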
A short description of assay [9]: qHTS assay to test for compound auto fluorescence at 590 nm (red) in HEK293 cells (AID 720679). An outline of the steps:
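Red-channel autofluorescence (Ex/Em 540/590 nm; Rose Bengal sodium reference) was measured after overnight 37C, 5% CO2 exposure of attached HEK293 cells, 2,000 per well in medium with 10% dialyzed FBS.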

Assay [10] can be described thus: qHTS assay for small molecule agonists of the p53 signaling pathway (AID 651631; calls by dose curve; note: nearly all actives have a fitted effect of over 15% in size). An outline of the steps: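 HCT-116 cells carrying a beta-lactamase reporter under p53 response elements were dosed with compound for 16 h at 37 °C. LiveBLAzer B/G FRET substrate was then added for 2 h at room temperature, and fluorescence intensity was read to detect pathway agonism.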

Where “and” joins values, the source holds several entries; their conditions need not be identical. Equal values may be shown once. Records with an inconclusive call do not appear. Calls of active or inactive are those of the source. Unless noted, calls come from the whole dose curve; as a rule, active = well fitted curve in the direction sought with a large enough effect in the repeat runs; inconclusive = weak or mixed curves; inactive = no such curve, though single readings can be large; an effect the other way counts as inactive or inconclusive.

On to `O=C1CCCCC1`, for which the Potency entry in assay [1], in assay [2], in assay [3], in assay [4], in assay [5] and in assay [8] was “inactive” each time. Further, the compound was called inactive in assay [6], in assay [7] and in assay [9].

On to `CCCCOCCOCCOC(=O)CCCCC(=O)OCCOCCOCCCC`, for which the Potency result in assay [1], in assay [2], in assay [3], in assay [4], in assay [5] and in assay [8] was “inactive” each time. Also, the call in [6] and in assay [7] was inactive.

With `CC(=O)[C@@]1(O)CC[C@H]2[C@@H]3CCC4=CC(=O)CC[C@]4(C)[C@H]3CC[C@@]21C`, the Potency entry in [1], in assay [3], in assay [4], in [5] and in [8] was “inactive” each time. Moreover, the result in [6], in assay [7] and in assay [9] was inactive.

Consider `CCCCCCCCCC(=O)O`, for which the Potency result in assay [1], in assay [2], in [3] and in [8] was “inactive” in each case. For the same compound, the compound was classed as inactive in [6], in assay [7] and in assay [9].

As to `CC(C)(N=C=O)c1cccc(C(C)(C)N=C=O)c1`, the Potency entry in assay [1], in assay [2], in [3], in [4] and in assay [8] was “inactive” throughout. The outcome in assay [6], in assay [7] and in [9] was inactive.

For the compound `Nc1c(S(=O)(=O)O)cc(Br)c2c1C(=O)c1ccccc1C2=O`, the Potency entry in assay [1], in [2], in [4] and in assay [8] was “inactive” in each case. The Potency in assay [3] is 30.6 µM (active). In addition, the compound was classed as inactive in [6], in assay [7] and in [9].

Regarding `Cc1ccc(C(=O)O)o1`, the Potency result in assay [1], in assay [2], in assay [3], in assay [4], in assay [5] and in assay [8] was “inactive” in each case. Also, the result in [6], in assay [7] and in assay [9] was inactive.

As to `CC1=C(/C=C/C(C)=C/C=C/C(C)=C/CO)C(C)(C)CCC1`, the Potency entry in assay [1], in [2], in assay [3], in assay [4] and in [8] was “inactive” each time. Moreover, the compound was classed as inactive in [6], in [7] and in assay [9].

For the compound `OCC#CCO`, the Potency result in assay [10], in assay [2], in assay [3], in assay [4], in [5] and in assay [8] was “inactive” each time. In addition, the compound was classed as inactive in assay [6], in assay [7] and in [9].

Turning to `Cc1cc(O)cc(C)c1Cl`, the Potency entry in assay [1], in [2], in assay [3], in assay [4] and in assay [8] was “inactive” throughout. Moreover, the Potency in [5] is 21.1 µM (active) and 21.7 µM (active). The compound was called inactive in assay [6] and in assay [7].

For the compound `CCCCCCC(C)(C)S`, the Potency entry in [1], in assay [3], in assay [4], in assay [5] and in assay [8] was “inactive” throughout. The compound was classed as inactive in assay [6], in assay [7] and in assay [9].

Consider `ClC1=C(Cl)C(Cl)(Cl)C(Cl)=C1Cl`, for which the Potency entry in assay [1], in [4] and in assay [8] was “inactive” throughout. The Potency was 13.8 µM (active) in assay [2]; 6.9 µM (active) and 15.4 µM (active) in assay [3]; 61.1 µM (active) in [5]. Further, the result in assay [6] and in assay [7] was inactive.

On to `O=C1N=C(O)CN1/N=C/c1ccc(-c2ccc([N+](=O)[O-])cc2)o1`, for which the Potency result in assay [2], in [3], in assay [4] and in assay [8] was “inactive” in each case. In addition, the Potency in assay [5] is 3.35 µM (active) and 2.43 µM (active). Further, the call in assay [6], in [7] and in assay [9] was inactive.

On to `CCCCCCCCCCCCOCC1CO1` (stereo unspecified), for which the Potency result in [1], in assay [2], in assay [3], in [4], in assay [5] and in [8] was “inactive” throughout. The outcome in [6], in [7] and in assay [9] was inactive.

For `Cc1cc(NS(=O)(=O)c2ccc(N)cc2)no1`, the Potency entry in [4], in assay [5] and in [8] was “inactive” in each case. Further, the compound was called inactive in [6], in assay [7] and in [9].

With `CN(CCOc1ccc(CC2SC(=O)NC2=O)cc1)c1ccccn1` (stereo unspecified), the Potency result in [1], in assay [2], in [3], in assay [4] and in assay [8] was “inactive” in each case. For the same compound, the Potency in assay [5] is 48.3 µM (active). The call in [6], in [7] and in assay [9] was inactive.

For the compound `O=Nc1ccc(O)cc1`, the Potency result in assay [1], in assay [2], in [3], in [4] and in assay [8] was “inactive” in each case. In assay [5], the Potency is 670 nM (active) and 13.7 µM (active). For the same compound, the outcome in assay [6], in [7] and in assay [9] was inactive.

Turning to `CC1CC(OC(=O)c2ccccc2O)CC(C)(C)C1` (stereo unspecified), the Potency entry in assay [10], in assay [2], in assay [3], in assay [4] and in assay [8] was “inactive” throughout. Besides, in [5], the Potency was 27 µM (active). Further, the result in assay [6], in assay [7] and in assay [9] was inactive.

In the case of `Oc1ccc2ccccc2c1`, the Potency entry in assay [10], in assay [2], in assay [3], in assay [4] and in [8] was “inactive” throughout. The Potency in assay [5] is 49.7 µM (active) and 30.6 µM (active). Besides, the call in assay [6] and in [7] was inactive.
